Experimental data as given in the supplement of paper PMC12632987.

T1: USP38, Q8NB14
T1 chain: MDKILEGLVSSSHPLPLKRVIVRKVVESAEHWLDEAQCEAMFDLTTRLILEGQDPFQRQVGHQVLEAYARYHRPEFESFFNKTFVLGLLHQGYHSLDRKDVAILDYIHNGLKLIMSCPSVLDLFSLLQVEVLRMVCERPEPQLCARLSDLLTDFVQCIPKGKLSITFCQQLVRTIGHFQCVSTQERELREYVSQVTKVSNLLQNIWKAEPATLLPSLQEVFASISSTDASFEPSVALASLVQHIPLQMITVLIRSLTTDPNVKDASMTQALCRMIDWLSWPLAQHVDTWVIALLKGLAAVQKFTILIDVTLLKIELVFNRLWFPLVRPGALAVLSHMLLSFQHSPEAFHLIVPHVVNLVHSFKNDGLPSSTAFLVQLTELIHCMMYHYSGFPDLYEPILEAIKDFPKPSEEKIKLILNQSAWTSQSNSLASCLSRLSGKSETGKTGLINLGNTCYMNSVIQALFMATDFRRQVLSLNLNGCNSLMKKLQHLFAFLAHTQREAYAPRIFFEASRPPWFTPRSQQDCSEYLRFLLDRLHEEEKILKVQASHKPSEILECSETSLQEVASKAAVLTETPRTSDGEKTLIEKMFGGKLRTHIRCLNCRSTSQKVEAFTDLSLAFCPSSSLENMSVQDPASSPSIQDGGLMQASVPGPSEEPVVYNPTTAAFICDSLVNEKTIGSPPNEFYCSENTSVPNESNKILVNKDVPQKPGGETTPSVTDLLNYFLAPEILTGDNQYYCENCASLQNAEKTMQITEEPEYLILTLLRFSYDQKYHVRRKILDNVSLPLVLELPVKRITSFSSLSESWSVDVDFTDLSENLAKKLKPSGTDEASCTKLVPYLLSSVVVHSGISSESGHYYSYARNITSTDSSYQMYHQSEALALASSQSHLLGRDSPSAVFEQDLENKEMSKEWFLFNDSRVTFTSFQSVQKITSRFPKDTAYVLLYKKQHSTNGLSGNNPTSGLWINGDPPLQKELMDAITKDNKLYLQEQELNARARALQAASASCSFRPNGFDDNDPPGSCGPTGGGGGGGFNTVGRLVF


Target: T1, USP38, Q8NB14
Assay: median log2 fold change of GCK-ALFA target abundance (FLAG IP / Myc IP barcode read proportion) (log2 ratio); each designed protein is fused to an ALFA-tag nanobody in HEK293 cells to bring the named protein to FLAG-tagged glucokinase (GCK); Myc marks an untargeted standard; higher = target protein stabilised (more abundant)
Conditions: target protein: 3xFLAG-MCP-GCK-ALFA reporter; HEK293 landing pad (RPLP)
How it was run: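 Sequencing of reverse-transcribed, amplified circular RNA barcodes from anti-FLAG and anti-Myc immunoprecipitates provided the readout for an ALFA-nanobody-fused binder library recombined into HEK293 landing-pad cells. Those cells were induced with 2 μg mL^−1 doxycycline, transfected with a plasmid expressing a FLAG-tagged target and a Myc-tagged standard, and lysed after 48 h. Target abundance is the per-binder median log2 ratio of FLAG to Myc barcode read proportions. Only barcodes at a proportion of ≥10^−7 in both replicates and binders with ≥3 barcodes per replicate were kept, with a 10^−6 pseudocount added before the two replicates were pooled.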

Binder	median log2 fold change
usp_38_diff_out_18_121_251 (protein) EAKKVAEEALKAAKEATKLAKELLKAIKEGKWEKAEKLDKELDKKIKEFGRLYQELRDLRSEDPEQTKPLLKEVEKEGDKMIDIYNEAGTALFLAEAERQ	-0.563
usp_38_diff_out_17_26_243 (protein) SAEEKRKKARELLKKLKEESEKALEEIKKLIKEGKFEEAEKLLEETVKKVTETTLEILELAADDPELVEEVLEAYDEISDKLAQAYKELQKAKKEAAAKA	-0.0758
usp_38_diff_out_18_14_257 (protein) SKELTEATISNLKSLKEDVKEDTERVIRLLEKNKDDPERVKRIYERAKRNLAGVEKYAKEVLKEAKENGDEELAKAAEELLKAVEEARERIEEEVKRVLA	0.0724
usp_38_diff_out_17_26_242 (protein) EAEERRREARERLERLREETERALEEIDRLIAEGKFEEARKLLEETVRKATEEMTEILELAADDPELMEEALRAWDEISDRLAARYRELQAAIAAAKAAA	0.467
usp_38_diff_out_18_121_253 (protein) EAEKLAEEALKLAEKLKELSEELLKAIKEGDLEKAEKLKKEMEELLKELGRKYLELRDLRAEHPEETKELLKEVEKKANEAIDKYEKAERAYFEFLAEQA	-1.1
usp_38_diff_out_18_14_255 (protein) SEELEKATISNLNSLKEDVKKDTERVIKLLEKNKDDPERVKRITERANRNLAGVRTYAEEVLKEAEEKGWEEVKKAAEELLKTVDEAKKKIEEKVKEVLA	0.0514
usp_38_diff_out_17_26_241 (protein) SMEERRKEAEELLRRLEEETEKALEEIEKLIEEGKFEEARKLLDEAVDYATETATRILELAADDPELMDRALAVIGRIFDRLAEAYRRLEEARRRAEEEA	-0.00366
usp_38_diff_out_18_14_256 (protein) SEELTKAEISNLESLKKSVKEDTERVIRLLEKNKDDPERVKRIYERAQRNLAGVETYAKEVLERAKKEGDEELAKAAEELLKEIEEARKRIEEKVKEVLA	0.00955
usp_38_diff_out_17_26_244 (protein) SAEERNKKARELLEELKREAEKGLEEIRKLIEAGKFEEARKKLDELVTEVTERMLEILELAADNPELMEEALAAYDEISDAIAAAYRELQEARRAAAAAA	-0.152
usp_38_diff_out_17_60_247 (protein) SAEAEEIIERLKKRLEELEKRLEELEKRFEEAKKKGDKEELEKLLKEAKELIDEIADLLVELAKNSELIDPETFLELADRASELADRAFKLKQEIEKELA	0.108
usp_38_diff_out_17_60_248 (protein) SAEAEAIIARLEARLEELERRLEELERRFEEAERRGDKAELEELLKELDELLGEIADLLVELAKNSELIDPETFLRLADRASELADRAFALRQRVQQALA	-1.11
usp_38_diff_out_18_121_254 (protein) KAEELAKKALELAEEIEKLSKELLKAIKEGNKEKAEELRKKLDEKIRELGRLYQELRDLHAENPHETRELLKEVNEKANKAIDEREKAETAYFEFLAEQE	-0.478
usp_38_diff_out_17_60_246 (protein) SAEAEKIIKELEERLEELEKRLKELEKEFKKAKAAGDKAKLEALAKEAQALLDEIADLLVELAKNSEIIDPETFLELADRASELADRAFALLKEIQKELA	-0.51
usp_38_diff_out_18_121_250 (protein) DGEELLRRLREALRRAEEKLRELEELLERAEEVSLEELRAALDAAADALGEAAALLREARRRLGPEYREELEEAERRLDELVDRYTELGTRLFLLEAERQ	-0.109
usp_38_diff_out_18_121_249 (protein) NPEELLEELRRALEEARRALEELEKLLENREEVSLEELREALRRAADALGRAAALLREARRRIGPEYREEIERAEKELDELVDRYTELGRELFLLEAERE	-0.0715
usp_38_diff_out_17_35_245 (protein) SLEEKERELLERTRRAAEEALRRARELLEAAKADPSQIDRYLAEARAVLDRFLAEAADILIEAAKLEIDAEVLQEIGDIIDRASDELQAILDELEALKAA	0.015
